According to PubChem BioAssay (EPA / NIEHS):
Results filed as inconclusive are left out. The source holds several records for some structures; these can differ, active in one and inactive in another. Active and inactive are the calls of the source. How the source made its calls: active means hit-call score of the fitted dose curve at least 0.9, where 1 is the maximum; inconclusive means response in the unintended direction; inactive means score below 0.9.

Key:
[1] = ATG_XTT_Cytotoxicity: Cytotoxicity Assessment in the Attagene TRANS-FACTORIAL HepG2 Assay (AID 2283584);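 on AC50: cells exposed to compound for 24 h before reading; active means loss of viability signal versus DMSO baseline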
How it was run: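 XTT readout of cell number in transfected HepG2 cells, 24 h post-dosing; DMSO serves as negative control and baseline, with activity taken as loss of viability signal.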

[2] = TOX21_p53_BLA_p2_viability: Viability Assessment in the Tox21 HCT-116 p53 Agonism Beta-lactamase Assay, Phase 2 (AID 2283591);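 further: compound exposure lasted 16 h at 37 °C; actives lower the ATP signal meaning cytotoxicity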
How it was run: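 HCT116 p53-bla cells, 4000/well, dosed after 5 h plating (217-fold dilution of DMSO stocks) and incubated 16 h at 37C. Viability taken as cellular ATP by CellTiter-Glo luminescence after 30 min RT; signal loss marks cytotoxicity.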

[3] = biological target: Cellular tumor antigen p53 (Homo sapiens) (UniProt P04637); assay: TOX21_p53_BLA_p2_ratio: Tox21 HCT-116 p53 Agonism Beta-lactamase Assay, Ratio, Phase 2 (AID 2283592)
Cellular tumor antigen p53 (Homo sapiens), sequence (P04637 whole entry, looked up): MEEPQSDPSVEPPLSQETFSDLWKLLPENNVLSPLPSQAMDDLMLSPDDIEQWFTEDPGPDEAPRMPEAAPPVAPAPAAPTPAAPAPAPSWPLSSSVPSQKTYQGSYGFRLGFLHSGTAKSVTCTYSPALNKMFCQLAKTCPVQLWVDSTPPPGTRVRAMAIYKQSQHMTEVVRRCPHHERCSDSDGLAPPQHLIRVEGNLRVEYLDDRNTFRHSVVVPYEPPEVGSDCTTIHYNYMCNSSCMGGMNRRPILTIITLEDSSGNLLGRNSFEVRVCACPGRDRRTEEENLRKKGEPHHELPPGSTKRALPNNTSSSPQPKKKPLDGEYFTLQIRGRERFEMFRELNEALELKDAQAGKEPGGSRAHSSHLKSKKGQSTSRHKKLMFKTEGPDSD
How it was run: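 In this cell-based reporter format, HCT116 cells were dosed with chemicals delivered from DMSO by 217-fold dilution and incubated 16 h at 37C. Emission at 460 and 530 nm after 2 h CCF4-AM loading provided the ratio, fitted upward versus DMSO.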

[4] = biological target: Cellular tumor antigen p53 (Homo sapiens) (UniProt P04637); assay: TOX21_p53_BLA_p3_ratio: Tox21 HCT-116 p53 Agonism Beta-lactamase Assay, Ratio, Phase 3 (AID 2283596)
How it was run: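 HCT116 p53-bla cells (4000/well) given compound in DMSO (217-fold dilution) after 5 h, incubated 16 h at 37C. CCF4-AM substrate 2 h at room temperature; 460/530 nm emission ratio, gain fitted against DMSO.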

[5] = TOX21_p53_BLA_p4_viability: Viability Assessment in the Tox21 HCT-116 p53 Agonism Beta-lactamase Assay, Phase 4 (AID 2283597);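 further: hits lower the luminescence signal meaning cytotoxicity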
How it was run: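 We seeded HCT116 p53 reporter cells at 4000/well and waited 5 h. We then added compounds in DMSO at a 217-fold dilution and incubated for 16 h. Viability was read as CellTiter-Glo luminescence after 30 min at RT.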

[6] = biological target: Cellular tumor antigen p53 (Homo sapiens) (UniProt P04637); assay: TOX21_p53_BLA_p5_ratio: Tox21 HCT-116 p53 Agonism Beta-lactamase Assay, Ratio, Phase 5 (AID 2283599)
How it was run: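 HCT-116 p53-bla cells (4000/well) plated 5 h, dosed with compound (217-fold DMSO dilution) for 16 h at 37 C; CCF4-AM substrate 2 h at room temperature. Activity is the 460/530 nm emission ratio (405 nm excitation), fitted in gain-of-signal direction versus DMSO.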

[7] = TOX21_p53_BLA_p5_viability: Viability Assessment in the Tox21 HCT-116 p53 Agonism Beta-lactamase Assay, Phase 5 (AID 2283600)
How it was run: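 Compounds, pinned from DMSO at 217-fold dilution, were left on the cells for 16 h. The viability endpoint was ATP content measured by CellTiter-Glo luminescence, where falling signal reflects cytotoxicity.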

[8] = biological target: Cellular tumor antigen p53 (Homo sapiens) (UniProt P04637); assay: TOX21_p53_BLA_p4_ratio: Tox21 HCT-116 p53 Agonism Beta-lactamase Assay, Ratio, Phase 4 (AID 2283601)
How it was run: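 HCT-116 p53 beta-lactamase reporter cells (4000/well) preincubated 5 h, then compound (217-fold dilution of DMSO stock) for 16 h at 37C. CCF4-AM substrate added 2 h at room temperature; 460/530 nm emission ratio fitted upward versus DMSO.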

[9] = TOX21_p53_BLA_p3_viability: Viability Assessment in the Tox21 HCT-116 p53 Agonism Beta-lactamase Assay, Phase 3 (AID 2283593);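 further: cells exposed to compound for 16 h before reading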
How it was run: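 HCT116 cells, 4000/well, dosed 5 h after plating by pin transfer (217-fold dilution from DMSO stock) and incubated 16 h at 37C, 5% CO2. Viability read as ATP luminescence with CellTiter-Glo after 30 min at room temperature.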

Measured: AC50

Nc1cc([N+](=O)[O-])ccc1C(=O)O
not listed: [9]
inactive: all other assays above

CC(CCO)CC(C)(C)C (stereo not drawn)
not listed: [9]
inactive: all other assays above

CCC(C)(C)C1CCC(OC)CC1 (stereo not drawn)
not listed: [4] | [7]
inactive: all other assays above

CC(=O)Nc1cc(S(=O)(=O)O)cc2cc(S(=O)(=O)O)c(N=Nc3ccccc3)c(O)c12
not listed: [5] | [7] | [9]
inactive: all other assays above

NC(N)=S
not listed: [5] | [7]
inactive: all other assays above

CCCc1ccc(O)cc1
not listed: [4] | [7]
inactive: all other assays above

CC(=O)CCC=C(C)CCC=C(C)C
not listed: [5] | [9]
inactive: all other assays above

c1ccc2scnc2c1
not listed: [5] | [7]
inactive: all other assays above

CCCCCC1C(=O)CCC1CC(=O)OC (stereo not drawn)
not listed: [4] | [5]
inactive: all other assays above

CCCCCCCCCCCCCC(=O)OCC
not listed: [5] | [8] | [9]
inactive: all other assays above

CC(=O)C1C(=O)C=C(C)OC1=O (stereo not drawn)
not listed: [5] | [7]
inactive: all other assays above

CCCCOCCOC(=O)c1ccccc1C(=O)OCCOCCCC
not listed: [4] | [6] | [7]
inactive: all other assays above

O=C(O)C1=NN(c2ccc(S(=O)(=O)O)cc2)C(=O)C1
not listed: [5] | [9]
inactive: all other assays above

COC(=O)C(C)Oc1ccc(Oc2ncc(C(F)(F)F)cc2Cl)cc1 (stereo not drawn)
not listed: [5] | [6] | [8]
inactive: all other assays above

O=c1cc(-c2ccc(O)cc2)oc2cc(O)cc(O)c12
inactive: [1] | [2] | [3] | [4] | [5] | [6] | [7] | [8]
active: [4] 14.6 µM | [8] 13.4 µM

O=[N+]([O-])c1cc(N(CCO)CCO)ccc1NCCO
not listed: [5] | [6]
inactive: all other assays above

CCNC(=S)NCC
not listed: [9]
inactive: all other assays above

c1ccc(Cc2ccccc2)cc1
inactive: [1] | [2] | [3] | [4] | [7]

Cc1ccncc1
not listed: [5] | [7]
inactive: all other assays above

CN(C)CCC=C1c2ccccc2CCc2ccccc21
active: [1] 157 µM | [2] 74.2 µM | [5] 72.1 µM
inactive: [3] | [9] | [5] | [8]

CCC(C)(C)c1cc(O)c(C(C)(C)CC)cc1O
not listed: [4] | [5]
inactive: all other assays above

CCCCCCCC1CCCC1=O (stereo not drawn)
not listed: [5] | [9]
inactive: all other assays above

CCCCC(CC)COCCO (stereo not drawn)
not listed: [5] | [7] | [9]
inactive: all other assays above

O=S1(=O)CC(Cl)(Cl)C(Cl)(Cl)C1
inactive: [3]
active: [1] 26 µM | [2] 7.38 µM | [9] 24.9 µM | [5] 9.34 µM | [6] 39.4 µM | [7] 6.87 µM | [8] 39 µM

COc1ccc(OC)cc1
not listed: [5] | [7]
inactive: all other assays above

CC(=O)OC/C=C(C)/C=C/C=C(C)/C=C/C1=C(C)CCCC1(C)C
not listed: [4]
inactive: all other assays above

CC(C)(O)CCc1ccccc1
inactive: [1] | [3] | [6] | [8]

O=C(O)c1ccco1
not listed: [1] | [5] | [8]
inactive: all other assays above

CC(C)(O)C(=O)c1ccc(OCCO)cc1
inactive: [1] | [3] | [4] | [6] | [7]

CC1=CC[C@@H]2C[C@H]1C2(C)C
inactive: [1] | [9] | [5]

NCCCOCCOCCOCCCN
not listed: [1]
inactive: all other assays above

C=CC(=O)OCCCCCC
not listed: [2] | [3] | [7]
inactive: all other assays above

CCC(C)C1CCCCC1=O (stereo not drawn)
inactive: [1] | [3] | [7]

OCCCO
inactive: [1] | [6] | [8]

C=CC(C)CCCC(C)(C)O (stereo not drawn)
not listed: [2] | [3]
inactive: all other assays above

CC(=O)CCc1ccc(O)cc1
not listed: [2] | [9]
inactive: all other assays above

CCCO[Si](OCCC)(OCCC)OCCC
inactive: [1] | [9] | [5] | [7] | [8]

CCCCCCCCCOS(=O)(=O)O
not listed: [2] | [9]
inactive: all other assays above

CC(C)C(=O)c1ccccc1
inactive: [1] | [9] | [4] | [6]

CCCO
inactive: [1] | [3] | [6] | [7]

CC1(C)CC(=O)CC(C)(C)N1
inactive: [1] | [3] | [5] | [6] | [8]

O=S(=O)(O)c1cc(S(=O)(=O)O)c2c(N=Nc3ccccc3)c(O)ccc2c1
not listed: [1] | [6]
inactive: all other assays above

CCCCCCCCOC(C)=O
inactive: [1] | [3] | [4] | [5] | [8]

CC/C=C\CCCCO
inactive: [1] | [3] | [6] | [7] | [8]

CCCCCCCC(=O)N(C)C
not listed: [1] | [5]
inactive: all other assays above

NCCN1CCNCC1
inactive: [2] | [3] | [9] | [4] | [5] | [6] | [8]
active: [3] 0.000307 µM

CCCc1ccc(N)cc1
not listed: [2] | [7] | [9]
inactive: all other assays above

CC(CO)c1ccccc1 (stereo not drawn)
not listed: [1]
inactive: all other assays above

CC/C=C\CCOC(C)OCC (stereo not drawn)
inactive: [1] | [3] | [4] | [6]

CCC(=O)OC(C)(C)C1CC=C(C)CC1 (stereo not drawn)
not listed: [1]
inactive: all other assays above

CC(=O)C1=C(C)[C@@H]2C[C@@]3(C1)[C@H](C)CC[C@H]3C2(C)C
not listed: [2] | [3] | [5]
inactive: all other assays above

C/C=C(\C)C(=O)OC/C=C(\C)CCC=C(C)C
inactive: [1] | [3] | [4] | [6] | [8]

CC(=O)CC(C)(C)C1CCCCC1
not listed: [2] | [9]
inactive: all other assays above

COc1ccc(C(C)=O)cc1
inactive: [1] | [3] | [6] | [7] | [8]

CC1=CCC(C(C)(C)O)CC1 (stereo not drawn)
not listed: [1] | [5]
inactive: all other assays above

C=C(C)C(=O)OCCC(C)OC(=O)C(=C)C (stereo not drawn)
inactive: [1] | [5] | [6] | [8]

CCCC(O)C(CC)CO (stereo not drawn)
not listed: [1]
inactive: all other assays above

CC(=O)c1ccc2ccccc2c1
inactive: [1] | [3] | [6] | [8]

CC(C)Cc1ccc(C(C)C(=O)O)cc1 (stereo not drawn)
not listed: [1] | [8]
inactive: all other assays above

[O-]/[N+](=N\O)c1ccccc1
not listed: [1]
inactive: all other assays above

COC(=O)c1cccc(C(=O)OC)c1
not listed: [1]
inactive: all other assays above

C=C(C)C(=O)OCCC[Si](OC)(OC)OC
not listed: [1]
inactive: all other assays above

ClCCOCCOCCCl
not listed: [2] | [5] | [9]
inactive: all other assays above

CCCCCCCCCCOC(=O)c1ccccc1C(=O)OCCCCCCCC
inactive: [1] | [6]

O=C(OCc1ccccc1)c1ccccc1O
inactive: [1] | [3] | [9] | [6] | [8]

CC(C)(C)c1cccc(O)c1
inactive: [2] | [3] | [6] | [7] | [8]

CC(C)N1C(=O)c2ccccc2C1=O
inactive: [2] | [3] | [6] | [7] | [8]
